CCHF vOTU inh-1 = CCHFV vOTU protease inhibition | Pep-AMC fluorescence | inhibition, % at 11.5 µM | hit rate 0.55% among 370,000; also: 0% = vehicle wells with enzyme and 100% = no enzyme wells
RecA splice inh = blocks M. tuberculosis RecA intein splicing; P9WHJ3; hit rate 0.75% among 290,000; cell-free RecA intein splicing, fluorescence; inhibition, % (test concentration not listed); in the data active = inhibition above about 30%;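 also: 0% = vehicle wells and 100% = reference inhibitor control wells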
DUSP3 inh = DUSP3 (human) phosphatase inhibition. P51452. recombinant VHR phosphatase, pNPP absorbance. inhibition, % at 13.3 µM. hit rate 0.52% among 290,000. AID 1654; in the data active = inhibition above about 50%
Target sequence (P51452 whole entry, looked up): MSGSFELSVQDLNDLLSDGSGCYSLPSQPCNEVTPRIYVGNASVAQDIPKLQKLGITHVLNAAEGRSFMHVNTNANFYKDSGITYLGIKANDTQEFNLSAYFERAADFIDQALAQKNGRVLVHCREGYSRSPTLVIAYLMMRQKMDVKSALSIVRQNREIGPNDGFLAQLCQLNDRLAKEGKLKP
SARS 3CLpro inh = SARS-CoV 3CLpro protease inhibition | P0C6X7 | recombinant SARS-CoV 3CLpro, quenched FRET peptide cleavage | inhibition, % at 6 µM | hit rate 0.14% among 290,000 | AID 1706; in the data active = inhibition above about 12%
CCHF vOTU inh-2 = CCHFV vOTU protease inhibition, confirmation; AID 686976; inhibition, % at 11.5 µM; hit rate 17% among 1,900; Recombinant CCHFV vOTU, Pep-AMC fluorescence; shares compounds with CCHF vOTU inh-1
Numbers without * were called inactive. A selection: hits, their analogues and other compounds. The true share with any hit is near 1.5%. Rule as the data show it, unless noted: active = inhibition above about 30%; inactive = the rest.

`CC(=C\c1ccccc1)/C=C1/SC(=S)N(C(C(=O)O)C(C)C)C1=O` (stereo not given) gave CCHF vOTU inh-1 32*, RecA splice inh 13, DUSP3 inh 4, SARS 3CLpro inh -1 and CCHF vOTU inh-2 12.
`O=C(c1ccco1)[C@@H]1[C@@H]2C(=O)N(c3ccc(Br)cc3)C(=O)[C@@H]2C2c3ccccc3C=CN21` (stereo not given in full) gave CCHF vOTU inh-1 93*, DUSP3 inh 22, SARS 3CLpro inh -1 and CCHF vOTU inh-2 84*.
For O[C@@H]1[C@@H](O)[C@H](n2c3ccc(Cl)cc3c3ccc4c5cc(Cl)ccc5[nH]c4c32)OC[C@H]1O the results were CCHF vOTU inh-1 12.
`O=C(COC(=O)c1n[nH]c2ccccc12)NC(=O)NCc1ccco1` gave CCHF vOTU inh-1 35*, RecA splice inh 5, DUSP3 inh 10, SARS 3CLpro inh 0 and CCHF vOTU inh-2 -11.
`CCCCCCCCN1CCS(=O)(=O)N(Cc2ccc(C)cc2)C(C(=O)OC)C1` (stereo not given) gave CCHF vOTU inh-1 30* and CCHF vOTU inh-2 18.
For O=C(CN1C(=O)c2ccccc2C1=O)Nc1cccc2cccnc12 the results were CCHF vOTU inh-1 -1, RecA splice inh 0, DUSP3 inh 34 and SARS 3CLpro inh 4.
Screening Cc1ccc([C@H]2C[C@@H](O)[C@H](n3cc(-c4ccc(F)cc4)nn3)CN2C(=O)C2CCCCC2)cc1 returned CCHF vOTU inh-1 31* and CCHF vOTU inh-2 4.
`COC(=O)c1cc(-c2cccc(C(C)C)c2)c(=O)n2c1CCC2` gave CCHF vOTU inh-1 10.
C=CCN1C(=O)c2ccc(C(=O)OCC(=O)Nc3ccccc3OC)cc2C1=O was read as CCHF vOTU inh-1 32* and CCHF vOTU inh-2 -23.
O=C(NC(=S)Nc1ccccc1N1CCCC1)c1ccccc1Br was read as CCHF vOTU inh-1 34*, RecA splice inh 7, DUSP3 inh 71, SARS 3CLpro inh -3 and CCHF vOTU inh-2 30*.
`CCC(=NCC1CCCO1)c1c(O)n(Cc2ccccc2)c(=O)[nH]c1=O` (stereo not given) gave CCHF vOTU inh-1 33*, RecA splice inh -2, DUSP3 inh 20, SARS 3CLpro inh 1 and CCHF vOTU inh-2 -5.
Screening COc1cc(C(c2c(C(=O)O)[nH]c3ccccc23)c2c(C(=O)O)[nH]c3ccccc23)ccc1OCc1ccccc1 returned CCHF vOTU inh-1 39*, RecA splice inh 16, DUSP3 inh 6, SARS 3CLpro inh 11 and CCHF vOTU inh-2 22.
For COc1cc(/C=N/NC(=O)c2ccc3c(c2)OCO3)ccc1O the results were CCHF vOTU inh-1 17, RecA splice inh -2, DUSP3 inh 66 and SARS 3CLpro inh 1.
`O=C(c1ccccc1F)N1CCN(c2cccc(C(F)(F)F)c2)CC1` gave CCHF vOTU inh-1 7, RecA splice inh 1, DUSP3 inh 33 and SARS 3CLpro inh 1.
`O=C(NCc1ccco1)C1CCN(S(=O)(=O)c2ccccc2C(F)(F)F)CC1` gave CCHF vOTU inh-1 31* and CCHF vOTU inh-2 -12.
CCOc1ccc(CCNC(=O)c2ccc(Cl)c(S(=O)(=O)N3CCOCC3)c2)cc1OCC was read as CCHF vOTU inh-1 42*, RecA splice inh 0 and CCHF vOTU inh-2 1.
O=C1c2ccccc2NC(c2ccc([N+](=O)[O-])cc2)N1O (stereo not given) was read as CCHF vOTU inh-1 -3, RecA splice inh -3, DUSP3 inh 6 and SARS 3CLpro inh 3.
NC1=C(Cl)C(=O)c2ccc(S(N)(=O)=O)cc2C1=O was read as CCHF vOTU inh-1 103* and CCHF vOTU inh-2 99*.
Screening Cc1noc(NS(=O)(=O)c2ccc(NS(=O)(=O)c3ccc(Cl)cc3)cc2)c1C returned CCHF vOTU inh-1 1.
`CCOc1cc(/C=N/NC(=O)c2ccccn2)ccc1OC(=O)c1cccs1` gave CCHF vOTU inh-1 11, RecA splice inh -1, DUSP3 inh 44 and SARS 3CLpro inh -2.
Screening COc1ccc(NC(=O)[C@@H]2CCCN2C(=O)[C@@H]2Cc3ccccc3CN2C(=O)OC(C)(C)C)cc1 returned CCHF vOTU inh-1 35*, RecA splice inh 1, DUSP3 inh 4, SARS 3CLpro inh -1 and CCHF vOTU inh-2 -6.
For COC(=O)[C@]12C[C@H](CC(=O)NCCC(C)C)C(=O)N(Cc3ccc(Cl)cc3Cl)C1=C[C@H](COCc1ccccc1)O[C@@H]2C the results were CCHF vOTU inh-1 9.
For Cc1noc(NS(=O)(=O)c2ccc(NS(=O)(=O)c3ccc(C(C)(C)C)cc3)cc2)c1C the results were CCHF vOTU inh-1 30* and CCHF vOTU inh-2 -15.
Screening Cc1ccc(-c2nn(-c3ccccc3)cc2CO)cc1 returned CCHF vOTU inh-1 -13, RecA splice inh 2, DUSP3 inh 14 and SARS 3CLpro inh -3.
`Cc1cnc(C2OCCO2)c2cccc(N)c12` gave CCHF vOTU inh-1 38* and CCHF vOTU inh-2 65*.
`CC1(C)CC(C(CCN(Cc2ccccc2)C(=O)c2ccco2)c2ccc(F)cc2)CCO1` (stereo not given) gave CCHF vOTU inh-1 33*, RecA splice inh 35*, DUSP3 inh 1, SARS 3CLpro inh 2 and CCHF vOTU inh-2 -2.
COC(=O)Cc1nnn2c1CC(OC)c1cc(Br)ccc1-2 (stereo not given) was read as CCHF vOTU inh-1 3.
`CCN(CC(=O)c1c(N)n(C)c(=O)n(C)c1=O)c1cccc2ccccc12` gave CCHF vOTU inh-1 82*, RecA splice inh 1, DUSP3 inh -15, SARS 3CLpro inh -1 and CCHF vOTU inh-2 -8.
For Cc1cc(C)c(S(=O)(=O)N2CCCCC2CCNC(=O)C(=O)NCc2cccnc2)c(C)c1 (stereo not given) the results were CCHF vOTU inh-1 -8 and RecA splice inh 1.
For O=C(CCN1CCCCC1=O)NC1CCCc2c1cnn2-c1ccccc1F (stereo not given) the results were CCHF vOTU inh-1 -4, RecA splice inh 1, DUSP3 inh -2 and SARS 3CLpro inh -1.
For CC(C)(C)c1ccc(/C=N/Nc2nncn2N)cc1 the results were CCHF vOTU inh-1 89*, RecA splice inh 0, DUSP3 inh 5, SARS 3CLpro inh 0 and CCHF vOTU inh-2 5.
Screening CC(C)(C)OC(=O)[C@H](Cc1ccccc1)NC(=O)c1nc[nH]c1C(=O)NCc1ccccc1 returned CCHF vOTU inh-1 19, RecA splice inh 1, DUSP3 inh 18 and SARS 3CLpro inh 3.
`COC(=O)C1C(O)=C(C=Nc2ccc(N)cc2)C(=O)CC1(C)C` (stereo not given) gave CCHF vOTU inh-1 40*, RecA splice inh -6, DUSP3 inh -2, SARS 3CLpro inh 0 and CCHF vOTU inh-2 -4.
`CCOC(=O)c1sc(NC(=O)c2ccc(Br)o2)cc1C` gave CCHF vOTU inh-1 31*, RecA splice inh 2, DUSP3 inh 14, SARS 3CLpro inh 3 and CCHF vOTU inh-2 -4.
For O=[N+]([O-])c1nccn1CC(O)CCN1CCOCC1 (stereo not given) the results were CCHF vOTU inh-1 7.
Screening COc1ccc2ccccc2c1C=NNC(=O)c1cc(-c2ccc(C)cc2)n[nH]1 returned CCHF vOTU inh-1 1.
